Unmarked numbers belong to inactive results. Inconclusive results are not listed. Active and inactive are the calls of the source. Unless noted, calls follow the shape of the dose curve; as a rule, active = well fitted curve in the direction sought with a large enough effect; inconclusive = small, poorly fitted or top-dose-only effect, or another doubt; inactive = no such curve, though single readings can be large; an effect the other way counts as inactive or inconclusive.

This passage reports outcome and Potency results from PubChem BioAssay (NCATS).

Assay [1] is described as follows: Cytometric Cell-Based qHTS for Inhibitors of the mTORC1 Signaling Pathway in MEF (Tsc2-/-, p53-/-) Cells (AID 2660).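 Also: Tsc2 and p53 null MEFs carrying empty vector with compound for 24 h; percent of cells above a phospho-rpS6 to PI ratio cutoff in each well.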 The method in brief:
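Readout: Alexa-488 phospho-rpS6 (Ser235/236) intensity divided by PI intensity, thresholded against 7.5 nM rapamycin wells and reported as % positive cells. PI cell count served as the viability measure. Compound exposure was 24 hrs at 37 degree Celsius.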

Assay [2] is described as follows: High Content Imaging Cell-Based qHTS for Inhibitors of the mTORC1 Signaling Pathway in MEF (Tsc2-/-, p53-/-) Cells (AID 2666).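 Also: percent of cells scored positive for phospho-rpS6 Ser235/236 immunostaining by imaging.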 The settings on record: at 38.3 µM (top of the series). The procedure, abridged:
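Cells were plated, dosed with compound after 24 hrs, and incubated another 24 hrs at 37 degree Celsius. Fixed cells were immunostained for phospho-rpS6 Ser235/236 and counterstained, and the normalized signal was scored as % active cells against rapamycin and DMSO controls.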

Assay [3] in a line: High Content Imaging Cell-Based qHTS for Inhibitors of the mTORC1 Signaling Pathway in MEF Cells (AID 2667). Also: potency is read from the fitted curve at half-maximal effect. The method in brief:
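Immunofluorescence for rpS6 phosphorylation in MEFs of Tsc2-/-, p53-/- background rescued with WT Tsc2. Compound exposure lasted 24 hrs. Inhibition was scored against rapamycin-treated control wells.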

Assay [4] in a line: Cytometry Cell-Based qHTS for Inhibitors of the mTORC1 Signaling Pathway in MEF cells (AID 2668). Also: potency is read from the fitted curve at half-maximal effect. The method in brief: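 WT MEFs (Tsc2-/-, p53-/- stably re-expressing WT Tsc2) in DMEM + 10% FBS received compounds 24 hrs after plating, for 24 hrs at 37 degree Celsius. Fixed cells stained with Alexa-488 anti-phospho-rpS6 Ser235/236 and propidium iodide; laser-scanning cytometry read-out.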

The target of assay [5] is Ubiquitin carboxyl-terminal hydrolase 2 (Homo sapiens) (UniProt O75604). The assay is described as follows: qHTS Validation Assay for Inhibitors of Ubiquitin-specific Protease USP2a Using CHOP2 as the Reporter (AID 463106). The method in brief: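 10nM USP2 core + cpd, 30min RT; add 25nM Ub-CHOP2/25nM substrate; 60min RT; FI 485/531nm. Buffer Tris pH 8.0, CaCl2, BME, CHAPS. Norm. to NEM = 100% inhibition; time-zero read flags fluorescent artifacts.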
Ubiquitin carboxyl-terminal hydrolase 2 (Homo sapiens), sequence (O75604 whole entry, looked up): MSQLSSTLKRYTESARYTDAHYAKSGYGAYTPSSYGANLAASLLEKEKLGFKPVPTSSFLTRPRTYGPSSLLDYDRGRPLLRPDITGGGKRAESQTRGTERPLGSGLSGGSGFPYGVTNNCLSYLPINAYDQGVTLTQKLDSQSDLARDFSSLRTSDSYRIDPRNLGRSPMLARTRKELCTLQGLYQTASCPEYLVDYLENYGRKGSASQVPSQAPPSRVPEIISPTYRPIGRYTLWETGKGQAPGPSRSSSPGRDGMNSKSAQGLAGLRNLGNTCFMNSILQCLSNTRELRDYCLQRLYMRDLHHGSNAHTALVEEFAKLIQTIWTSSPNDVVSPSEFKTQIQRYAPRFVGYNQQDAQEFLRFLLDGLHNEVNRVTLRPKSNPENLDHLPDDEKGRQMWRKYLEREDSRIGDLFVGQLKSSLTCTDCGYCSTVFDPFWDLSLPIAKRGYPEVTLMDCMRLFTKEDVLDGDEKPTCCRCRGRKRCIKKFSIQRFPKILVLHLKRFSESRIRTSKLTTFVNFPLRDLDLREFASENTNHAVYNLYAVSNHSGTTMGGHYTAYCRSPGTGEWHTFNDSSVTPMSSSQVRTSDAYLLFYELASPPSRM

For assay [6], the target named is DNA polymerase III PolC-type (Bacillus subtilis (strain 168)) (UniProt P13267). Briefly: qHTS Validation Assay for the Inhibitors of DNA Replication in Gram-Positive Bacteria (AID 485295).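 Also: PicoGreen fluorescence of double-stranded DNA made on primed circular M13 template.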 The method in brief: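 Reconstituted B. subtilis holoenzyme (Pol III, beta clamp, SSB, primase) was preincubated with compound at room temperature, then given single-stranded circular M13Gori plus dNTPs and NTPs. EDTA-containing PicoGreen stopped the reaction, and dsDNA product was read by fluorescence.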
DNA polymerase III PolC-type (Bacillus subtilis (strain 168)), sequence (P13267 whole entry, looked up): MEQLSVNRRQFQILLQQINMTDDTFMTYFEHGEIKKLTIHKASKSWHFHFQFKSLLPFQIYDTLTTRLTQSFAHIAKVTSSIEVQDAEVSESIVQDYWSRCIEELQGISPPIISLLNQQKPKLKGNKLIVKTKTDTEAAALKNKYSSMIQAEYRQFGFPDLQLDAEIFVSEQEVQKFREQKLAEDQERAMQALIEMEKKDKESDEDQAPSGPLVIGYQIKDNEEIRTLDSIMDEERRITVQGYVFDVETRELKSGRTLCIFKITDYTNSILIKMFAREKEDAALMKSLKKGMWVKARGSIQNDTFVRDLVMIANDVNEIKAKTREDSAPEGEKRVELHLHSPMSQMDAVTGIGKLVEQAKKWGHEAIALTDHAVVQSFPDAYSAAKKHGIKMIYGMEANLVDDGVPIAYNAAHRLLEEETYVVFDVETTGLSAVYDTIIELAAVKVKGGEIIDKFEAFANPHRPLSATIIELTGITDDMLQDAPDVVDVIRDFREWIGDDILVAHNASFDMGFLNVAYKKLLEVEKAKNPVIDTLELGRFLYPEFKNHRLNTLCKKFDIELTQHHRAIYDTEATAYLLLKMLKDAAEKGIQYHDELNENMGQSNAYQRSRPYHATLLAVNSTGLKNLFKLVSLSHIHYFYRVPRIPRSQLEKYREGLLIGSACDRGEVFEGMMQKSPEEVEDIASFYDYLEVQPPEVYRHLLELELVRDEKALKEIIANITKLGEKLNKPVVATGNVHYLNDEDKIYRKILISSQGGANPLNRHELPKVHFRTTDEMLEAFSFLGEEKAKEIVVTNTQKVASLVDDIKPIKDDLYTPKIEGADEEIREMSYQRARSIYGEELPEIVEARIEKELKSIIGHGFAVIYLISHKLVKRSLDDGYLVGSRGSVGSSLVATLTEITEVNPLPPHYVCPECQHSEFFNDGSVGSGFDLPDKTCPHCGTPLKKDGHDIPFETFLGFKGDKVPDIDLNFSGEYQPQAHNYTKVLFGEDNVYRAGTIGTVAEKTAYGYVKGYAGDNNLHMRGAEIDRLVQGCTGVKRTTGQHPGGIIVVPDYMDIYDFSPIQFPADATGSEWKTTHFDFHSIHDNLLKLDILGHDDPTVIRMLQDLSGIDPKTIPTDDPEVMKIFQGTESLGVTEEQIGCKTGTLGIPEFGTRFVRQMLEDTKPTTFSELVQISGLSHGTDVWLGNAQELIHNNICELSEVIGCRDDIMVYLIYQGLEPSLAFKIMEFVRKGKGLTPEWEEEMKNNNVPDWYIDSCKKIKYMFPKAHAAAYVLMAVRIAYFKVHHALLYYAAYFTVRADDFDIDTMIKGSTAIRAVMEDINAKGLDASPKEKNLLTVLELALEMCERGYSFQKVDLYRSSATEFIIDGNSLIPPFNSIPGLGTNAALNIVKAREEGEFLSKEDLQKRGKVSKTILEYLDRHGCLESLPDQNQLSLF

Assay [7] has as its target Tumor susceptibility gene 101 protein (Homo sapiens) (UniProt Q99816). The assay is described as follows: qHTS Validation Assay for Iinhibitors of HIV-1 Budding by Blocking the Interaction of PTAP/TSG101 (AID 485342; calls by dose curve). The method in brief: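 Tsg101 binding domain (10 uM final) in pH 7.5 HEPES/NaCl/Tween 20/EDTA/TCEP buffer was mixed with pin-transferred compounds, then FITC-labeled PTAP peptide (50 nM final) was added; after 20 min at r.t., fluorescence polarization was read.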

Assay [8] deals with Beta-2 adrenergic receptor (Homo sapiens) (UniProt P07550). The assay is described as follows: qHTS validation assay of beta-arrestin-biased ligands of beta2-adrenergic receptor (AID 485366). The procedure, abridged: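 Tango cells (recombinant beta2-AR with recombinant beta-arrestin; recruitment releases tTA driving luciferase) were treated with compounds titrated up to 46 microM for 18 hr at 37 degrees C. Luminescence gave %Activity, and concentration-response curves were curve-classified.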
Beta-2 adrenergic receptor (Homo sapiens), sequence (P07550 whole entry, looked up): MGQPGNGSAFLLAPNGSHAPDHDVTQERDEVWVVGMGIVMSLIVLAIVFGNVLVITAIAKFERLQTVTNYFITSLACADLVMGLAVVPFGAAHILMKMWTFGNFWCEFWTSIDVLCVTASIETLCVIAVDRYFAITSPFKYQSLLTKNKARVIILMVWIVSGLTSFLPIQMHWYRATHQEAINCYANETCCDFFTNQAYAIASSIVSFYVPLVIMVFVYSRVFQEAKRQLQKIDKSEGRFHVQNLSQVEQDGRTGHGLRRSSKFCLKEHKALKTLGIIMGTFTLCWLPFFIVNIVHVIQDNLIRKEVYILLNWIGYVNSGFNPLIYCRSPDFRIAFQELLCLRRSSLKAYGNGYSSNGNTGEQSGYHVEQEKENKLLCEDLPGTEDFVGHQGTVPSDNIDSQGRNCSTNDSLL

The target in assay [9] is Thioredoxin reductase 1, cytoplasmic (Rattus norvegicus) (UniProt O89049). Briefly: qHTS Assay for Substrates of Mammalian Selenoprotein Thioredoxin Reductase 1 (TrxR1) (AID 488772).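 Also: NADPH fluorescence in the first read after selenite addition and not the 8 min delta; a drop in NADPH fluorescence below the no-compound background marks a TrxR1 substrate.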 The procedure, abridged:
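Quantitative HTS in Tris-HCl buffer at pH 7.5 with EDTA and Tween-20, using rat TrxR1, 400 uM NADPH and 400 uM selenite (final). A fall in initial NADPH fluorescence relative to background marked substrate behaviour.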

For assay [10] the target is unchanged. Briefly: qHTS Assay for Inhibitors of Mammalian Selenoprotein Thioredoxin Reductase 1 (TrxR1) (AID 488773).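 Also: drop in NADPH fluorescence over an 8 min run after selenite addition; nearly all actives have a fitted effect of over 40% in size.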 The conditions noted are these: Potency: inhibition. The method in brief: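 Steps: enzyme (90 nM) plus NADPH (400 uM final), 5 min at ~22 deg C; compound added, 15 min; selenite (400 uM final) added; fluorescence followed for 8 min. Concentration-response curves derived from the normalized delta values.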

Assay [11] has as its target M-phase phosphoprotein 8 (Homo sapiens) (UniProt Q99549). Briefly: qHTS Validation Assay for Inhibitors for MPP8 Chromodomain Interactions with Methylated Histone Tails (AID 488949). Also: potency is read from the fitted curve at half-maximal effect; nearly all actives have a fitted effect of over 55% in size. The method in brief: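 MPP8 (50 nM) was preincubated with biotinylated H3(1-18)K9me3 peptide (50 nM) in PBS pH 7.4, 0.01% Tween-20 for 30 min at room temperature, then with compounds for 30 min; binding was detected by AlphaScreen.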

Assay [12] concerns the target Chromobox protein homolog 1 (Homo sapiens) (UniProt P83916). Briefly: qHTS Validation Assay for Inhibitors of HP1-beta Chromodomain Interactions with Methylated Histone Tails (AID 488953). Also: potency is read from the fitted curve at half-maximal effect; nearly all actives have a fitted effect of over 50% in size. The method in brief: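 HP1-beta (50 nM) was preincubated 30 min at room temperature with biotinylated H3(1-18)K9me3 peptide (50 nM) in PBS pH 7.4, 0.01% Tween-20, then with compounds 30 min. AlphaScreen signal was read after streptavidin donor/nickel chelate acceptor beads (10 ug/mL final).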

Assay [13] addresses D(1A) dopamine receptor (Homo sapiens) (UniProt P21728). The assay is described as follows: HTS Assay for Allosteric Agonists of the Human D1 Dopamine Receptor: Primary Screen for Agonists (AID 488981). The method in brief: (§1)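 Calcium flux in an inducible, force-coupled HEK293 Trex D1 line (overnight at 30 C): agonist mode is the 180 s kinetic read after compound; potentiator mode is the following 180 s read after dopamine at EC20.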

The target is the same in assay [14]. Briefly: HTS Assay for Allosteric Agonists of the Human D1 Dopamine Receptor: Primary Screen for Potentiators (AID 488982). The procedure, abridged: as §1
The target is the same in assay [15]. Briefly: HTS Assay for Allosteric Agonists of the Human D1 Dopamine Receptor: Primary Screen for Antagonists (AID 488983).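 Also: calcium flux response to an EC80 dopamine challenge measured with no-wash dye; nearly all actives have a fitted effect of over 65% in size.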 The method in brief: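 Tetracycline-induced HEK293 T-REx cells expressing force-coupled D1 were plated overnight at 30 C, dye-loaded for calcium, and read kinetically. Compounds were pinned in, then an EC80 dopamine challenge followed after 180 s to reveal antagonism.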

The nature of assay [16]: Validation screen for small molecules that induce genotoxicity in human embryonic kidney (HEK293T) cells expressing luciferase-tagged ELG1 (AID 493106). The procedure, abridged: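 HEK293T cells expressing luciferase-tagged ELG1 were exposed to compound or DMSO vehicle for 16 hr at 37 °C, 5% CO2. Genotoxic stress raises ELG1 levels, so increased luciferase signal after ONE-Glo addition and 30 min at room temperature marks hits.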

Assay [17] concerns the target ATPase family AAA domain-containing protein 5 (Homo sapiens) (UniProt Q96QE3). Briefly: Validation screen for small molecules that inhibit ELG1-dependent DNA repair in human embryonic kidney (HEK293T) cells expressing luciferase-tagged ELG1 (AID 493107). Also: potency is read from the fitted curve at half-maximal effect; nearly all actives have a fitted effect of over 70% in size. The method in brief:
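HEK293T cells expressing luciferase-tagged ELG1 were co-treated with 5-fluorouridine and compound or DMSO for 16 hr at 37 °C, 5% CO2. Luciferase activity was then read with ONE-Glo after 30 min at room temperature; suppressed signal indicates blocked ELG1 function.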

A short description of assay [18]: qHTS for Inhibitors of Cell Surface uPA Generation: Validation Assay (AID 493164).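 Also: RAW 264.7 macrophage cells exposed to compound for 18 h.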 The procedure, abridged:
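RAW 264.7, 4000 cells/well, o/n plating; cpd 7-pt 1:5 dilution 2.45 nM–38.3 uM final; 18 h, 37 C/5% CO2; ATP-Lite, 5 s luminescence exposure.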

For assay [19], the target named is Peptidyl-prolyl cis-trans isomerase NIMA-interacting 1 (Homo sapiens) (UniProt Q13526). Briefly: qHTS Validation Assay to Find Inhibitors of Pin1 (AID 504536; active = well fitted inhibition curve with a large enough effect in the polarisation, with a control signal flat, not every such curve was filed as active; the % refers to the polarisation). The method in brief: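 Fluorescence polarization competition: compounds (titration) displace HiFluor-488-labeled Pin1-1b peptide from Pin1 (0.3 uM final) in pH 7.5 HEPES buffer with DTT, 10 min at room temperature; %Activity normalized to no-enzyme wells, curves fitted.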
Peptidyl-prolyl cis-trans isomerase NIMA-interacting 1 (Homo sapiens), sequence (Q13526 whole entry, looked up): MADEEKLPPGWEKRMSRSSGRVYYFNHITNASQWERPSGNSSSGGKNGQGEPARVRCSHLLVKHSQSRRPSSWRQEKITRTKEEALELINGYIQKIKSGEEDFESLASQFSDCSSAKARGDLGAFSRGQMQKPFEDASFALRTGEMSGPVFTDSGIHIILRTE

Assay [20] can be described thus: qHTS for Inhibitors of ATXN expression: Validation of Cytotoxic Assay (AID 588349). Also: potency is read from the fitted curve at half-maximal effect. The method in brief:
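HEK293 cells were dosed with titrated compounds for 72 hr at 37 degrees C. Viability was read by CellTiter Glo luminescence, with intracellular ATP as the marker of cell survival.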

The nature of assay [21]: qHTS for Inhibitors of ATXN expression: Validation (AID 588378). Also: potency is read from the fitted curve at half-maximal effect; nearly all actives have a fitted effect of over 75% in size. The method in brief:
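Luminescence from an ATXN2-FFLuc reporter in HEK293 cells served as read-out after 24 h compound treatment at 37 degrees C; CellTiter-Fluor fluorescence was recorded first to assess viability.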

A short description of assay [22]: qHTS of Trypanosoma Brucei Inhibitors: LOPAC Validation (AID 624147). The method in brief:
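ADP (130 uM final) triggers the TbPYK reaction after compound addition; incubation is 45 min at room temperature. Kinase-Glo Plus is then added and luminescence imaged. Normalized data are fitted to concentration-effect curves.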

Assay [23] deals with Glucagon-like peptide 1 receptor (Homo sapiens) (UniProt P43220). The assay is described as follows: qHTS of GLP-1 Receptor Agonists: LOPAC Validation (AID 624148).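 Also: luminescence from a luciferase reporter switched on by cAMP; higher luminescence signal means agonism.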 The procedure, abridged: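 Agonism scored as increased luciferase luminescence driven by cAMP in HEK293 clones carrying GLP-1R. Cells settled 12 hours, received compound for 4-6 hr at 37 deg C, 5% CO2, and were read after 12 min detection reagent at RT.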
Glucagon-like peptide 1 receptor (Homo sapiens), sequence (P43220 whole entry, looked up): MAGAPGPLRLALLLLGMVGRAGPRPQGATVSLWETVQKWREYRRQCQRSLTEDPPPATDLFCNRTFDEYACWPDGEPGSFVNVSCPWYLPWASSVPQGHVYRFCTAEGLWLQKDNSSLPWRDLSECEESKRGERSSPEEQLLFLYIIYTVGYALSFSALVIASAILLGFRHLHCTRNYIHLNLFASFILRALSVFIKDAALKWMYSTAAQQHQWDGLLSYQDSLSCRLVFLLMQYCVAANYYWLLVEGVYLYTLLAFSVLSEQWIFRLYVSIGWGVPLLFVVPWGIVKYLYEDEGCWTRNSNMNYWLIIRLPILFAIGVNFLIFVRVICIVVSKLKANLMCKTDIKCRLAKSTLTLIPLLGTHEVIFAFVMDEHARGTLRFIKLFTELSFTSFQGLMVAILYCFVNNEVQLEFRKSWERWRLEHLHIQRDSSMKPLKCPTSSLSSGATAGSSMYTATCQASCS

D(1A) dopamine receptor (Homo sapiens), sequence (P21728 whole entry, looked up): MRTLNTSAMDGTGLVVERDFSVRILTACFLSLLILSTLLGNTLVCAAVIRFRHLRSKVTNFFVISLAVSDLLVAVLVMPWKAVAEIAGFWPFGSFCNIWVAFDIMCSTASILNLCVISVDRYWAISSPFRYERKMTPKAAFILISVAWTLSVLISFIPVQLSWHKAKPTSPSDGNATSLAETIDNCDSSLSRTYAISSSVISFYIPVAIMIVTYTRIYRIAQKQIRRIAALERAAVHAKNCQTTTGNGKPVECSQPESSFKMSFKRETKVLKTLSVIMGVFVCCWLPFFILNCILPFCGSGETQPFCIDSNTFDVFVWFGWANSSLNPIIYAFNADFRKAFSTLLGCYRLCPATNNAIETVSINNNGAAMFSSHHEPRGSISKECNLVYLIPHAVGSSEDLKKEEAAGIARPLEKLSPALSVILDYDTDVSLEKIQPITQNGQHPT
Thioredoxin reductase 1, cytoplasmic (Rattus norvegicus), sequence (O89049 whole entry, looked up): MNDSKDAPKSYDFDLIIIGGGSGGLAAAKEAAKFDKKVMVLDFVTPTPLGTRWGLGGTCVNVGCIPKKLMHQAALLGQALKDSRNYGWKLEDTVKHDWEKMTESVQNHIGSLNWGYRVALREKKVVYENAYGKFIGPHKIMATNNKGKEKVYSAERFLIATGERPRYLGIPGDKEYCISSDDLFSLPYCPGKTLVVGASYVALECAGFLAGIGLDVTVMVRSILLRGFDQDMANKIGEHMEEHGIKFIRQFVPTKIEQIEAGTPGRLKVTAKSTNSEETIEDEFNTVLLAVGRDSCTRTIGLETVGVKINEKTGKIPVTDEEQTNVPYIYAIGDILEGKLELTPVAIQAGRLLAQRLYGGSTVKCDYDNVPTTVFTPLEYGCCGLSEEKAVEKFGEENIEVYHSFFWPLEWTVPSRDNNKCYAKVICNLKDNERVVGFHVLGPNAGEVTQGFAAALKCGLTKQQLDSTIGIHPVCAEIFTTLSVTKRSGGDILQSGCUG
Tumor susceptibility gene 101 protein (Homo sapiens), sequence (Q99816 whole entry, looked up, the tested form may be a part): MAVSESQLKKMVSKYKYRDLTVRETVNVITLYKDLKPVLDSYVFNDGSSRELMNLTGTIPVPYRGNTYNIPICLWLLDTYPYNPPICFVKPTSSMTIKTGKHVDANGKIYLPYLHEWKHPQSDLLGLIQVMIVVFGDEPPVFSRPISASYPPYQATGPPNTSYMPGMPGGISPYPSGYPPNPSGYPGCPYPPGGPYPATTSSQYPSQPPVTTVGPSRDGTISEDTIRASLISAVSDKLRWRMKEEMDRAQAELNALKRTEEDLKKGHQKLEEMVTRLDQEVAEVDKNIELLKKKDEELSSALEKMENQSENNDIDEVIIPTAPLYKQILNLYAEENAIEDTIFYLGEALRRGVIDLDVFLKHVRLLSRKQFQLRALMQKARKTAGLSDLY
Chromobox protein homolog 1 (Homo sapiens), sequence (P83916 whole entry, looked up): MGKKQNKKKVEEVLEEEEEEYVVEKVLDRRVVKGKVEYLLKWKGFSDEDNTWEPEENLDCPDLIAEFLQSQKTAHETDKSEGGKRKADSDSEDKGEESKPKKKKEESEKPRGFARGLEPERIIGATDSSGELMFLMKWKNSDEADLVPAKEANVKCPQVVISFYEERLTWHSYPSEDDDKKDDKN

As for `O=C1c2ccccc2C(=O)c2c(NCCc3ccc(O)cc3)ccc(NCCc3ccc(O)cc3)c21`, the result in assay [1], in assay [2], in [7], in assay [8], in [9] and in assay [13] was inactive. Besides, the outcome in assay [14], in assay [15], in assay [18], in assay [22] and in [23] was inactive. Also, the Potency is 4.65 µM (active) in assay [3]; 4.65 µM (active) in assay [4]; 2.12 µM (active) in assay [11]; 1.78 µM (active) in assay [12]; 14.6 µM (active) in assay [17]; 8.91 µM (active) in assay [20]. In addition, the Potency in [21] was 8.91 µM (active). Besides, the Potency entry in assay [5], in assay [6], in [10], in [16] and in [19] was “inactive” each time.
